Results: PubChem BioAssay (NCATS)
Results filed as inconclusive are left out. Values without a mark were called inactive. Activity calls are given as the source filed them. Calls follow the shape of the dose curve; as a rule, active = well fitted inhibition curve with a large enough effect; inconclusive = small, poorly fitted or top-dose-only effect; inactive = flat fitted curve, though single readings scatter. Where a SMILES comes first, the peptide text is derived from it.

System: HaCat
Test: Cytotoxic Profiling of Annotated Libraries Using Quantitative High-Throughput Screening (AID 1296008); also: nearly all actives have a fitted effect of over 60% in size
Conditions: Five cell lines viability, CellTiter-Glo ATP luminescence, 48-72 h; max response: active compounds read low
Outline: (§1)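 Cells exposed to compounds for 48 or 72 hr at 37 degrees Celsius. Viability read as ATP-coupled luminescence with CellTiter-Glo after 10 min at room temperature.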
% is scaled to controls: 0 for no effect and ±100 for the full control effect.

Compound | outcome
CC(=O)NCCCCn1c2c(c3ccccc31)C(=O)NCC2 | inactive
CC[C@@H](c1ccc(F)c(F)c1)n1c(C(=O)OC)c(-c2ccno2)[nH]c1=S | inactive
CC/C=C/CC1=C(CCCCCCCC(=O)O)CCC1=O | inactive
C=C[C@H]1[C@H](O[C@@H]2O[C@H](CO)[C@@H](O)[C@H](O)[C@H]2O)OC=C2C(=O)OCC[C@]21O | inactive
O=C(NN1CCCCC1)c1nn(-c2ccc(Cl)cc2Cl)c(-c2ccc(C#Cc3ccc(C(F)(F)F)cc3)s2)c1CNS(=O)(=O)N1CCCC1 | inactive
NCc1c[nH]c(=S)n1C1CCc2c(F)cc(F)cc2C1 (stereo not drawn) | inactive
O=C(O)Cc1nn(Cc2nc3cc(C(F)(F)F)ccc3s2)c(=O)c2nccnc12 | inactive
CC(=O)N1CCN(NC(=O)c2ccc(F)cc2)CC1 | inactive
COc1ccc2cc(OCC3(C(=O)O)CN(C(=O)c4ccc(F)cc4)C3)ccc2c1 | inactive
C=C[C@](C)(CC/C=C(\C)C(=O)O)O[C@@H]1OC[C@H](O)[C@H](O)[C@H]1O | inactive
CC1(C)CC2C3=CCC4C5(C)CCC(OC6OC(C(=O)O)C(O)C(O)C6OC6OC(CO)C(O)C(O)C6OC6OC(CO)C(O)C(O)C6O)C(C)(CO)C5CCC4(C)C3(C)CCC2(C)C(OC2OCC(O)C(OC3OC(CO)C(O)C(O)C3O)C2O)C1O (stereo not drawn) | inactive
COc1cc(/C=C/C(=O)OC2[C@H](O)CC(O)(C(=O)O)C[C@H]2O)ccc1O (stereo partly drawn) | inactive
CC(C)=CC/C=C(/C)[C@H]1CC[C@]2(C)[C@@H]1[C@H](O)CC1[C@@]3(C)CC[C@H](O)C(C)(C)[C@@H]3[C@@H](O[C@@H]3O[C@H](CO)[C@@H](O)[C@H](O)[C@H]3O[C@@H]3O[C@@H](C)[C@H](O)[C@@H](O)[C@H]3O)C[C@]12C (stereo partly drawn) | inactive
CC1NC(=O)CNC(=O)C(C(C)C)NC(=O)C2CCCN2C(=O)C(C(C)C)NC(=O)C(Cc2c[nH]c3ccccc23)NC1=O (stereo not drawn) (cyclo(GAWVPV); configuration not given here) | inactive

System: KB-3-1
Test: as above
Conditions: Five cell lines viability, CellTiter-Glo ATP luminescence, 48-72 h; max response: active compounds read low
Outline: as §1

Compound | max response | outcome
C=C1C[C@@]23CC[C@@H]4[C@](C)(C(=O)O)CCC[C@@]4(C)C2=CC[C@H]1C3 | 4.16% | 
CC1OC(OC2C(O)C(C(=O)O)OC(OC3CCC4(C)C(CCC5(C)C4C=CC4=C6CC(C)(C)CC(O)C6(C)CCC45C)C3(C)C)C2OC2OCC(O)C(O)C2O)C(O)C(O)C1O (stereo not drawn) | 1.62% | 
CC1OC(O[C@H]2[C@@H](O)C[C@@]3(C)C([C@H](O)C[C@]4(C)C3CC=C3C5CC(C)(C)CC[C@]5(C(=O)OC5OC(CO)C(O)C(O)C5OC5OCC(OC6OCC(OC7OCC(O)C(O)C7O)C(O)C6O)C(OC6OCC(O)(CO)C6O)C5O)CC[C@]34C)[C@]2(C)CO)C(O)C(O)C1O (stereo partly drawn) | 0.161% | 
CC(=O)O[C@H]1[C@H](C)[C@@H](O)[C@H]2[C@@H]1C=C(C(=O)O)[C@H]1C[C@@H]3[C@H]([C@H]21)[C@H]1C(=O)O[C@@H]2CC[C@@]3(C)O[C@]1(O)[C@@H]2C | 7.8% | 
C[C@@H]1CC[C@]2(C(=O)O)CC[C@]3(C)C(=CCC4[C@]5(C)C(CC[C@]43C)C(C)(C)[C@@H](O)[C@H](O)[C@@H]5O)C2[C@]1(C)O (stereo partly drawn) |  | inactive
C/C=C1\[C@H](O[C@@H]2O[C@H](CO)[C@@H](O)[C@H](O)[C@H]2O)OC=C(C(=O)OC)[C@H]1CC(=O)OC | 5.8% | 
C/C=C/C=C/C(CC(=O)O)Nc1ccc(C=O)cc1 (stereo not drawn) | 5.57% | 
C=C[C@@]1(C)CC(=O)C2[C@](C)(O1)[C@@H](OC(C)=O)[C@@H](O)[C@H]1C(C)(C)CCC[C@]21C (stereo partly drawn) | 7.42% | 
CCC(C)/C=C(C)/C=C/C1=CC2=C(Cl)C(=O)C(C)(OC(C)=O)C(=O)C2=CN1C1CCCCN(C(CCC(N)=O)C(=O)O)C1=O (stereo not drawn) |  | inactive
C=C1C(=O)OC2CC(C)=C(C(C)CCCO[C@@H]3O[C@H](CO)[C@@H](O)[C@H](O)[C@H]3O)C(O)C12 (stereo partly drawn) |  | inactive
CC(C)C1=CCC(C)(O)C(OC2OC(CO)C(O)C(O)C2O)C1 (stereo not drawn) |  | inactive
C[C@H]1C[C@H]2[C@@H]3CCC4=CC(=O)C=C[C@]4(C)[C@@]3(F)[C@@H](O)C[C@]2(C)[C@@]1(O)C(=O)COP(=O)(O)O |  | inactive
C=C(C(=O)O)[C@@H]1CC=C2CCC[C@H](C)[C@@]2(C)C1 | 4.53% | 
C=C1CC2[C@]3(C)C(=C(O)C(=O)[C@@]2(C)[C@]2(C(=O)OC)C(=O)C(C)OC(=O)[C@@]12C)C(C)(C)C(=O)CC3O (stereo partly drawn) |  | inactive
COC(=O)[C@@]1(O)C=CC[C@@H]2[C@@]3(C)C[C@@H](c4ccoc4)OC(=O)[C@H]3CC[C@]21C | 0.0207% | 
CC(=O)OC[C@]12[C@H](OC(C)=O)C(=O)[C@@H]3[C@@H](OC(C)=O)[C@@]14O[C@@]3(C)COC(=O)c1cccnc1[C@@H](C)[C@H](C)C(=O)O[C@@H]([C@H](OC(C)=O)[C@@H]2OC(C)=O)[C@]4(C)O |  | inactive
CCCCCCc1cccc(NC(=O)[C@H](N)CCP(=O)(O)O)c1 |  | inactive
C/C(=C\CCC(C)(O)c1ccc(C)cc1)C(=O)O (stereo not drawn) |  | inactive
CO[C@H]1C=C2C(CC[C@H](O[C@@H]3O[C@H](CO)[C@@H](O)[C@@H](O)[C@H]3O)C2(C)C)[C@]2(C)CC[C@]3(C)C([C@H](C)C(O)C(C=C(C)C)O[C@@H]4O[C@H](CO)[C@@H](O)[C@@H](O)[C@H]4O)CC[C@@]3(C)C12 (stereo partly drawn) | 6.33% | 
C[C@@H]1O[C@@H](O[C@@H]2[C@@H](O)[C@H](O[C@@H]3[C@@H](O)[C@@H](O)[C@H](O[C@H]4[C@H](OC(=O)[C@]56CCC(C)(C)C[C@H]5C5=CCC7[C@@]8(C)C[C@H](O)[C@H](O[C@@H]9O[C@H](C(=O)O)[C@@H](O)[C@H](O)[C@H]9O)[C@@](C)(CO)C8[C@H](O)C[C@@]7(C)[C@]5(C)CC6)OC[C@H](O)[C@@H]4O)O[C@H]3C)OC[C@H]2O)[C@H](O)[C@H](O)[C@H]1O (stereo partly drawn) | 2.1% | 

Compound | max response | outcome
C/C=C/C=C/C=C/C(=O)O[C@@H]1C=C(CO)C(O)(C(=O)O)[C@@]2(C)CCCC(C)(C)[C@H]12 (stereo partly drawn) | 0.213% | 
CCOC(=O)c1ccnc(CNCC(=O)N(CC)CCN(C)C)c1 | 5.64% | 
C/C=C/C=C/C=C/C(=O)O[C@@H]1[C@@H](OC)C2=C(C(=O)N(C(C)C(=O)O)C2)[C@@]2(C)CCCC(C)(C)[C@H]12 (stereo partly drawn) | 5.59% | 
C[C@H]1CN(C[C@H](Cc2ccccc2)C(=O)NCC(=O)O)CC[C@@]1(C)c1cccc(O)c1 |  | inactive
C=C(C)C(=O)O[C@H]1C[C@@](C)(OC(C)=O)[C@@]2(O)CC[C@@](C)(O)[C@H](OC(C)=O)[C@@]23OC(=O)C(COC)=C13 | 6.06% | 
CC(=O)NCCCCn1c2c(c3ccccc31)C(=O)NCC2 |  | inactive
CC[C@@H](c1ccc(F)c(F)c1)n1c(C(=O)OC)c(-c2ccno2)[nH]c1=S | 5.04% | 
CC/C=C/CC1=C(CCCCCCCC(=O)O)CCC1=O | 0.0316% | 
C=C[C@H]1[C@H](O[C@@H]2O[C@H](CO)[C@@H](O)[C@H](O)[C@H]2O)OC=C2C(=O)OCC[C@]21O | 0.223% | 
O=C(NN1CCCCC1)c1nn(-c2ccc(Cl)cc2Cl)c(-c2ccc(C#Cc3ccc(C(F)(F)F)cc3)s2)c1CNS(=O)(=O)N1CCCC1 | 4.58% | 
NCc1c[nH]c(=S)n1C1CCc2c(F)cc(F)cc2C1 (stereo not drawn) | -6.7% | 
O=C(O)Cc1nn(Cc2nc3cc(C(F)(F)F)ccc3s2)c(=O)c2nccnc12 | 9.35% | 
CC(=O)N1CCN(NC(=O)c2ccc(F)cc2)CC1 | 8.34% | 
COc1ccc2cc(OCC3(C(=O)O)CN(C(=O)c4ccc(F)cc4)C3)ccc2c1 | 1.45% | 
C=C[C@](C)(CC/C=C(\C)C(=O)O)O[C@@H]1OC[C@H](O)[C@H](O)[C@H]1O | 3.33% | 
CC1(C)CC2C3=CCC4C5(C)CCC(OC6OC(C(=O)O)C(O)C(O)C6OC6OC(CO)C(O)C(O)C6OC6OC(CO)C(O)C(O)C6O)C(C)(CO)C5CCC4(C)C3(C)CCC2(C)C(OC2OCC(O)C(OC3OC(CO)C(O)C(O)C3O)C2O)C1O (stereo not drawn) | 5.61% | 
COc1cc(/C=C/C(=O)OC2[C@H](O)CC(O)(C(=O)O)C[C@H]2O)ccc1O (stereo partly drawn) | 0.663% | 
CC(C)=CC/C=C(/C)[C@H]1CC[C@]2(C)[C@@H]1[C@H](O)CC1[C@@]3(C)CC[C@H](O)C(C)(C)[C@@H]3[C@@H](O[C@@H]3O[C@H](CO)[C@@H](O)[C@H](O)[C@H]3O[C@@H]3O[C@@H](C)[C@H](O)[C@@H](O)[C@H]3O)C[C@]12C (stereo partly drawn) | 7.96% | 
CC1NC(=O)CNC(=O)C(C(C)C)NC(=O)C2CCCN2C(=O)C(C(C)C)NC(=O)C(Cc2c[nH]c3ccccc23)NC1=O (stereo not drawn) (cyclo(GAWVPV); configuration not given here) |  | inactive
